From PubChem BioAssay AID2546 (National Center for Advancing Translational Sciences (NCATS), 2010)
Hit rate of the full screen: of about 310,000 compounds, about 11,000 (3.5%) were called active. Another 8% or so got no clear call; they are omitted. The list comes from a sample in which actives are over-represented; it also holds similar structures and randomly drawn compounds. Values without a mark were called inactive. Calls follow the shape of the dose curve; as a rule, active = well fitted inhibition curve with a large enough effect; inconclusive = small, poorly fitted or top-dose-only effect, or effect the other way; inactive = flat fitted curve, though single readings scatter.

experiment: VP16 counterscreen qHTS for inhibitors of ROR gamma transcriptional activity; conditions: Drosophila S2 Gal4-VP16 UAS-luciferase, luminescence, 20 h; series mostly up to 53.6 µM; activity, negative = inhibition: at the top concentration;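 also: Gal4-VP16 expression switched on by copper sulfate through the metallothionein promoter; nearly all actives have a fitted effect of over 50% in size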
% is scaled to controls: 0 for no effect and ±100 for the full control effect; potency is read from the fitted curve at half-maximal effect.

Compound | Potency | activity, negative = inhibition [%]
COc1nc(-c2ccc(Cl)cc2)ccc1-c1noc(-c2cccs2)n1 |  | -2.8
CCc1nnc(NS(=O)(=O)c2ccc(N=Cc3c(C)[nH]n(-c4ccc(C)cc4)c3=O)cc2)s1 |  | 0.41
COc1cc(SC#N)ccc1N=Cc1c(C)[nH]n(-c2ccc(C)cc2)c1=O | 5.62 µM (active) | 
CC(C)(C)c1ccc(CCC2OCC(CN3CCOCC3)O2)cc1 (centres undefined) | 4.47 µM (active) | 
Cc1ccc(C)c(N2CCN(S(=O)(=O)c3c(C)[nH]c(C)c3C(=O)N3CCCC3)CC2)c1 |  | 6.41
COCC1CCN(C(=O)CCc2nnc(C3(c4ccc(Cl)cc4)CCC3)o2)C1 (centres undefined) |  | 27.7
CCCCOc1ccc(C(C)(O)CCN2CCOCC2)cc1 (centres undefined) |  | 3.9
Cc1ccc(-c2cc(C(F)(F)F)n3ncc(C(=O)N4CCCCC4c4cccnc4)c3n2)cc1 (centres undefined) |  | -3.74
COc1cccc2cc(C(=O)NCc3ccc(C)cc3)c(=N)oc12 |  | -2.34
COc1ccc(C(=O)N2CCCC(C(=O)c3ccccc3OC)C2)cc1OC (centres undefined) |  | 2.57
Cc1cccc(OCC(=O)NCCCNC(=O)c2ccccn2)c1 |  | 4.73
COc1ccc2c(CC(=O)N3CCc4cc(OC)c(OC)cc4C3)coc2c1 |  | 11
Cc1cccc(N2C(=O)N3[C@H](c4ccc(F)cc4)[C@@H]4C(=O)N(C5CCCCC5)C(=O)[C@@H]4[C@]3(Cc3ccccc3)C2=O)c1 |  | -4.63
O=C(C1CC(=O)N(c2ccc(Br)cc2)C1)N1CCCC1 (centres undefined) |  | 2.91
COc1ccc2ccccc2c1/C=N/NC(=O)c1cc(C)[nH]n1 |  | -0.573
COc1ccccc1CC(=O)NCCc1c[nH]c2ccccc12 |  | 1.31
O=C(CC(=O)N/N=C\c1ccc(F)cc1)NCCc1ccccc1 |  | -1.58
CC1(C)Cc2c(sc(NC(=O)C(=O)N3CCOCC3)c2C#N)CO1 |  | -0.0226
CCCN1CCn2c3c(c4cc(Br)ccc42)CCCC31 (centres undefined) |  | 1.59
CC1=C/C(=N\OS(=O)(=O)c2ccccc2)C=CC1=O | 1.12 µM (active) | 
O=C(Nc1cccc(S(=O)(=O)N2CCCCC2)c1)c1ccc2c(c1)OCO2 |  | -9.48
O=C(OC1CCOC1=O)c1ccc(-c2nc3ccccc3s2)s1 (centres undefined) | 1 µM (active) | 
N#C/C(C(=O)N1CCOCC1)=C1/SC(Cc2ccc(F)cc2)C(=O)N1c1ccccc1 (centres undefined) |  | 1.31
CCCOc1ccc(C2=CSC3=NCCN23)cc1Cl |  | -2.84
COc1ccc(NC(=O)C/C(C)=N/NC(=O)c2cnccn2)cc1Cl |  | 21.2
O=C(NC1CCCCC1)c1ccc2c(=O)n(CC3CCCO3)c(=O)[nH]c2c1 (centres undefined) |  | -5.27
CCOC(=O)C1(Cc2cccc(OC)c2)CCCN(C(=O)CCSC)C1 (centres undefined) |  | -1

Compound | Potency | activity, negative = inhibition [%]
Cc1nc2cc3c(cc2s1)OCO3 |  | -16.5
COc1cc(SC)ccc1C(=O)NCCOc1ccccc1Cl |  | 4.25
COc1ccccc1Cc1nc(-c2ccc(C)cc2)no1 |  | 4.89
COc1ccc(Nc2ncnc3ccc(OC)cc23)cc1 |  | -2.23
O=C(NCCc1cccc(F)c1)C1CCCN(c2nc3ccccc3s2)C1 (centres undefined) |  | 21.4
COc1ccc(NC(=O)COc2ccc(C(=O)c3ccc(F)cc3)cc2)cc1S(N)(=O)=O |  | -23.6
CCOc1ccc(CCNC(=O)Nc2ccccc2)cc1OCC |  | 6.47
Cc1sc2nc(SCCO)n(-c3ccccc3)c(=O)c2c1C |  | -3
CC(C)CC(=O)Nc1ccc(Cc2ccncc2)cc1 |  | 2.31
CN(c1ccccc1)S(=O)(=O)c1ccc(Cl)c(C(=O)OCC(N)=O)c1 |  | 5.37
CC(=O)NCCC(=O)Nc1nc(-c2ccc3c(c2)OCCO3)cs1 |  | -10
Cc1ccccc1CN1CCNC(=O)C1CC(=O)NCCC1=CCCCC1 (centres undefined) |  | 1.67
COc1cccc(N2C(=O)CN(Cc3ccccc3)C2=S)c1 |  | -3.18
C=CCn1c(C23CC4CC(CC(C4)C2)C3)n[nH]c1=S | 2.51 µM (active) | 
CN(C)CCCN(C(=O)c1ccc(S(=O)(=O)N2CCCCCC2)cc1)c1nc2ccc(Br)cc2s1 | 17.8 µM (active) | 
CCNC(=S)N1CCN(C(=O)c2ccco2)CC1 |  | -4.45
O=C(O)COc1ccc(/C=N/O)cc1Br |  | -6.64
COc1ccc(/C=C/C(=O)NC(=S)N2CCCC(C(N)=O)C2)cc1 (centres undefined) |  | -11.2
O=C(CN1CCCCCC1)Nc1c(Cl)cc(Cl)cc1Cl |  | 17.5
CCN1C(=S)N[C@@H](CCc2ccccc2)[C@H](C(=O)OC)[C@H]1C |  | -15.7
CCCn1c(=O)c(C(=O)Nc2cc(C)ccn2)c(O)c2ccccc21 |  | -14.8
Cc1cccc(Nc2nc(-c3ccccc3)cs2)n1 | 17.8 µM (active) | 
Cc1cc(Cl)ccc1NC(=S)NCCCN1CCCC1=O |  | 4.91
Cc1ccc(/C=N/NC(=S)NC2CCCCC2)o1 | 2 µM (active) | 
CCOc1ccccc1-c1cc(C(=O)N/N=C(\C)c2cccnc2)c2ccccc2n1 |  | -21
COc1cc(NS(=O)(=O)c2ccc(NC(C)=O)cc2)cc(OC)c1 | 20 µM (active) | 
CSc1c(SCc2ccccc2)cnn(Cc2ccccc2)c1=O | 7.08 µM (active) | 
